The campaign covered roughly 65,000 compounds. About 2,100 (3.2%) showed an effect of 50% or more. The median lay at about -52%. What follows is part of a selection rich in strong results, with near analogues and random picks from the rest.

This assay deals with Plasmodium falciparum. The assay can be described thus: Screen against P. falciparum Asexual Blood Stage (ABS), at 5uM. The note with it: tested at 5 uM. It counts as functional, Dd2.
With `COc1ccc2[nH]nc(CN3CCC(C(C)N4CCCC4)CC3)c2c1` (configuration not stated), the INHIBITION was 38.8%.
Under `CN(C)C(=O)Cn1c2c(ccc1=O)CCN(Cc1cnn(C)c1)CC2` stands -39.8%; under `O=C1C(N2CC[C@@H](O)C2)CCCN1Cc1cccc(C(F)(F)F)c1` (some centres not stated), -51.6%.
As for `Cc1ccc(N2CCc3ncnc(C4CC4)c3CC2)nn1`, the INHIBITION is -150%.
Under `O=C(CCCOc1ccccc1F)NCCCC(=O)Nc1cn[nH]c1` stands -97.2%; under `Cc1ccccc1N1CCCN(C(=O)CC2CN(C(C)C)CCO2)CC1` (configuration not stated), 11.3%; under `CCNC(=O)N(C)C1CCN(Cc2ncc(C)c(OC)c2C)CC1`, 69%.
As to `CN1CCCCC1c1cncc(N2CCC(O)CC2)n1` (configuration not stated), the INHIBITION was -68.9%.
As for `CN1CCCN(c2nccc(-c3c[nH]c4ccc(Br)cc34)n2)CC1`, the INHIBITION is reported as 43.1%.
`Cc1cccc(COC[C@@]23CCC[C@@H]2CN(S(=O)(=O)N(C)C)C3)n1`: the INHIBITION turned out to be -12.3%.
On to `Cn1ccc(C(=O)NC2CCC23CCN(Cc2nccs2)CC3)c1` (configuration not stated), for which the INHIBITION is listed as -44.3%.
On to `Cc1cc(C)n(CC2CCCCN2CC(=O)Nc2c(C)n[nH]c2C)n1` (configuration not stated), for which the INHIBITION is given as -116%.
In the case of `NC(=O)C1CCN(C(=O)c2ccc(OCc3cscn3)cc2)CC1`, the INHIBITION is reported as -12.2%.
As to `O=C(NCCN1CCCCC1)c1ccn(-c2ccccc2)n1`, the INHIBITION is reported as -37.9%.
In the case of `CC(c1ccc(F)cc1F)N1CCN(CCC(=O)NC(N)=O)CC1` (configuration not stated), the INHIBITION is on record as 64%.
As for `COCCCC1CCCCN1S(=O)(=O)c1cccc(C#N)c1` (configuration not stated), the figure is -16.1%; as for `CC1c2ccsc2CCN1Cc1cc2c(cc1O)OCO2` (configuration not stated), 27.2%; as for `c1ccc(CCNC2CCc3ncnn3C2)nc1` (configuration not stated), -209%.
Turning to `Clc1ccc(CN2CCCCC2Cn2cncn2)c2ncccc12` (configuration not stated), the INHIBITION was 17.8%.
Consider `Cc1ccc(CN2CC[C@@H](O)[C@@H]2Cc2cnn(C)c2)o1`, for which the INHIBITION is reported as -75.8%.
Regarding `CC(C)OCc1ncn2c1CN(Cc1ccoc1)CCC2`, the INHIBITION was -4.62%.
On to `CC(NCCn1cccn1)c1cc(F)ccc1F` (configuration not stated), for which the INHIBITION amounted to 0.681%.
Take `Cc1c(-c2cc(C(F)(F)F)nc(N3CCC(N)CC3)n2)cnn1C`: the INHIBITION is recorded as 22.7%.
Under `Cc1cnn(CC2CCCN2Cc2nccn2C)c1` (configuration not stated) stands -72.8%; under `CC(NCC(=O)NCC(=O)Nc1ccc(F)cc1)c1cccs1` (configuration not stated), -69.5%.
As for `Cc1nnc2n1CCN(Cc1ncc(-c3ccccc3)o1)C2`, the figure is -95.9%; as for `Cn1cnc2c1C(COCC1CC1)CN(C(=O)c1cscn1)C2` (configuration not stated), -46.3%; as for `CN1CCCCC1C(=O)N1CCN(c2ccccc2C#N)CC1` (configuration not stated), 11.5%.
Take `CSC1(CNC(=O)NC(C)c2ccc(F)cc2)CCOCC1` (configuration not stated): the INHIBITION is on record as -162%.
Consider `OC[C@H]1CN(C2Cc3ccccc3C2)C[C@H]1CN1CCC(O)CC1`, for which the INHIBITION was 15.1%.
In the case of `O=C(NCCn1cccc1)C(c1ccccc1)N1CCCC1` (configuration not stated), the INHIBITION worked out at 54.4%.
Take `CC(C)(O)CCc1cccc(C(=O)NCc2cnn3cccnc23)c1`: the INHIBITION is -126%.
With `Cn1cc(N2CCC3(CCCN(Cc4ccc(F)cc4)C3)C2=O)cn1` (configuration not stated), the INHIBITION worked out at -69.1%.
For `Cc1ccc(N2CC[C@H]3O[C@@H](C(=O)N4CCCO4)CC[C@H]32)nn1`, the INHIBITION is listed as -24.1%.
As for `COc1cccc(-c2cc(NCCO)nc3[nH]ccc23)n1`, the figure is -62.1%; as for `CN(Cc1noc(C(C)(C)C)n1)C1CCCN(c2cccnn2)C1` (configuration not stated), -18.2%.
Consider `CCN1CCCC1CN(CCN(C)C)S(=O)(=O)c1ccc(C#N)cc1` (configuration not stated), for which the INHIBITION is reported as 59.7%.
For `Cc1cc(C)c2cc(CNCc3cccnc3)c3nn(C)c(=O)n3c2c1`, the INHIBITION is 31.5%.
Regarding `CC(C)Cn1cncc1CNC(=O)c1cccc(CC2CCNCC2)c1`, the INHIBITION came to -83.2%.
On to `CN(Cc1ccco1)[C@@H]1CN(Cc2cnn(C)c2)[C@@H]2CCCO[C@H]12`, for which the INHIBITION is 27.3%.
Turning to `CC(C)N(C)Cc1cnc2n1CCN(C(=O)Cc1ccccn1)C2`, the INHIBITION was -6.41%.
Turning to `O=C1NCC2(CCCN(Cc3ccc(F)cc3)C2)Oc2ccccc21` (configuration not stated), the INHIBITION was -41%.
For the compound `O=C(Cc1ccsc1)N1CCC(c2noc(-c3cccnc3)n2)CC1`, the INHIBITION came out at -53.4%.
As for `CN1CCC(c2cccc(Cc3ccc(C(F)(F)F)cc3)n2)CC1`, the figure is 52.5%; as for `COc1cc(N2CCCC3(CCN(c4cccnc4)C3=O)C2)ncn1` (configuration not stated), -14.1%; as for `CC(C)N1CCC(C(=O)N2CCCN(c3ccccc3)CC2)CC1`, -38.1%.
Consider `CC1CCCN(S(=O)(=O)NCCNC(=O)c2ncccc2O)C1` (configuration not stated), for which the INHIBITION is given as -122%.
`CC1=C[C@@H](CC#N)[C@H](C(C)C)C[C@H]1CC(=O)N1CCN(C)CC1`: the INHIBITION is listed as 44.5%.
Turning to `NCC1CN(c2nc(-c3cccnc3)nc3c2CCNCC3)CCO1` (configuration not stated), the INHIBITION is on record as -84.9%.
`COCCN1CCC2(CC1)CC(NC(=O)C(C)C)c1ccccc1O2` (configuration not stated): the INHIBITION was -12.4%.
With `CN(C)C(=O)CN1CCC2(CC1)COc1ccccc1S(=O)(=O)N(C)C2`, the INHIBITION is listed as -44.5%.
Turning to `Cc1nc2ccccc2nc1CN1CCCCC1Cn1cccn1` (configuration not stated), the INHIBITION was -78.3%.
On to `O=C(NCCn1cccn1)c1ccn(-c2cccc(F)c2)n1`, for which the INHIBITION is on record as -67.5%.
Turning to `CC(=O)N(Cc1ncc(C(C)C)o1)C1CCN(CCn2cccn2)C1` (configuration not stated), the INHIBITION is listed as -150%.
With `CC(C)CNC(=O)c1cccc(CN2CCc3c(ncn3C)C2)c1`, the INHIBITION is listed as -103%.
As for `c1cncc(CN2CC[C@@H]3[C@@H]2CCN3Cc2ccc3c(c2)OCO3)c1`, the figure is 59.5%; as for `CC(C)NC(=O)c1sc2ccccc2c1C1CCC(CN)CC1` (configuration not stated), 0.324%; as for `CCCN(C(=O)c1ccccn1)c1nc2c(s1)CCc1c-2cnn1C`, 38.1%.
As for `Cc1ccc(C(=O)O)c(N2Cc3cnc(C(C)(C)C)nc3C2)n1`, the figure is -21.3%; as for `CSC1=Nc2c(cnn2-c2ccccc2)C2=NCCCN12`, 9.95%; as for `Oc1cc(C2CCCCN2CC2CC2)nc(-c2ccncc2)n1` (configuration not stated), -48.7%.
Regarding `CC1=C(c2ccc(Cl)cc2)S(=O)(=O)N=C1N1CCc2ccccc21`, the INHIBITION is recorded as -35.6%.
On to `O=C(NCCc1cccnc1)c1cn(CCN2CCNCC2)nn1`, for which the INHIBITION is -75.5%.
On to `O=C(NCc1cc[nH]n1)NCC(c1ccccc1)N1CCOCC1` (configuration not stated), for which the INHIBITION is reported as -82.7%.
With `Cc1cc(C)nc(Nc2cc(C)nc(C3CCN(C(=O)CO)C3)n2)n1` (configuration not stated), the INHIBITION was -74.1%.
As for `c1nc(N2CCCC2)cnc1C1CCNCC1`, the figure is -135%; as for `Cc1cc(C)n(C2CN(CC(=O)N(C)Cc3ccsc3)C2)n1`, 26.5%; as for `CCC(C)N(Cc1cccnc1)C(=O)c1ccc(F)c(O)c1` (configuration not stated), -68.4%.
As to `N[C@@H]1CCCN(C(=O)Cc2c[nH]c3ccccc23)[C@H]1c1ccccc1F`, the INHIBITION is recorded as 65.8%.
As for `CC(C)(C)n1ncc2c1CCCC2NCc1ccc2c(c1)CCO2` (configuration not stated), the figure is -0.776%; as for `Cc1cccc(C(C(=O)N(C)Cc2ccco2)N(C)C)c1` (configuration not stated), 66.7%; as for `CCS(=O)(=O)N1CC(=O)N(Cc2ccccc2OC)CC(O)C1` (configuration not stated), -105%.
Under `Cc1nc(C2CCCN2Cc2nnc(C3CC3)o2)no1` (configuration not stated) stands -171%.
As to `Cc1noc([C@@H]2C[C@H]3OCC[C@H]3N(Cc3sccc3C)C2)n1`, the INHIBITION is -15.2%.
Turning to `C[C@@H](N)C(=O)N1CC2(CCNCC2)c2cc(Cl)ccc21`, the INHIBITION was 48.2%.
As for `CS(=O)(=O)C1CCN(S(=O)(=O)Cc2cccc(F)c2)CC1`, the figure is -89.8%; as for `CN(C)CC1(O)CCN(Cc2cnc3c(-c4ccccc4)cnn3c2)C1` (configuration not stated), 65%; as for `Cc1cccc2c1OCCCC2NCc1nccn1Cc1ccccc1` (configuration not stated), 63.8%.
With `c1cnc(N2CCC3(CCN(Cc4cccnc4)CC3)CC2)nc1`, the INHIBITION is reported as -71.4%.
Turning to `CC(C)[C@@H]1CN(CCOc2ccc(Cl)cc2)C[C@H]1NS(C)(=O)=O`, the INHIBITION is 45.9%.
Turning to `Cc1cc(C(=O)Nc2ccc3oc(=O)n(CCN(C)C)c3c2)c(C)o1`, the INHIBITION is on record as 8.61%.
Regarding `c1ccc(N2CCC(NCCc3ccc(-n4cccn4)cc3)CC2)nc1`, the INHIBITION is 39.6%.
In the case of `CN1CCCC1c1cc2cccnc2n1Cc1ccc(F)cc1` (configuration not stated), the INHIBITION is on record as 69.9%.
With `CCn1cc2c(n1)CN(Cc1nccs1)CC2COCC1CC1` (configuration not stated), the INHIBITION is -9.1%.
With `Fc1cccc(C2CCCN2Cc2nnnn2C2CC2)c1` (configuration not stated), the INHIBITION is listed as -26.9%.
Take `Cc1ccc(C(=O)NCCCNc2ccc(C(F)(F)F)cn2)cc1`: the INHIBITION was 35.4%.
`O=C(NC1=NCCCN1c1ccc(Cl)cc1)c1cccc(Cl)c1`: the INHIBITION is reported as -55.5%.
Under `O=C(NCCN1CCC(c2cccs2)CC1)c1ccc(F)cc1Cl` stands -19.5%; under `c1cnc(N2CC3(CCN(C4CCOCC4)CC3)c3ccccc32)nc1`, 64%.
As to `CC(C)(C)c1cc(CN2C[C@@H]3CC[C@H]2CN(Cc2cscn2)C3)n[nH]1`, the INHIBITION is 20.1%.
Turning to `Cn1cc(CNCCOc2ccc(F)c(F)c2)c(-c2cccnc2)n1`, the INHIBITION stood at 54.4%.
For the compound `CCc1[nH]c2c(CNC(=O)[C@@H]3CCCN3C)cc(C)cc2c1C`, the INHIBITION was found to be 60.4%.
Regarding `Cc1csc(CCCNC(C)CC(=O)Nc2cccc(C)c2C)n1` (configuration not stated), the INHIBITION was 50.9%.
Take `COCCN1C[C@H]2[C@@H](C1)N(Cc1cnn(C)c1)CC[C@H]2OC`: the INHIBITION is on record as -59.7%.
For `CCn1ccnc1CN(C)c1cc(C2CCCNC2)nc(C)n1` (configuration not stated), the INHIBITION is recorded as -33.9%.
As to `COCCNC(=O)c1cc(C(C)C)nc(N2CCCCC2)n1`, the INHIBITION is on record as -39.9%.
In the case of `Cc1ccccc1OCC1CCCN(C(=O)CN(C)C2CCNCC2)C1` (configuration not stated), the INHIBITION was determined as 57.5%.
Take `CCN(C1CCN(Cc2ncc(C(C)(C)C)o2)CC1)S(C)(=O)=O`: the INHIBITION is reported as -26.2%.
For `Cc1noc(C(C)C)c1C(=O)NCCCN1CCCCCC1=O`, the INHIBITION is reported as -62.4%.
With `Cc1ncc(CN2CCCC2)c2cc(C(=O)c3ccc(Br)cc3)oc12`, the INHIBITION came to 67.5%.
As for `CCc1nc(CNc2cc(C)nc(-c3cccnc3)n2)cs1`, the INHIBITION is recorded as -19.9%.
`CN(C)C(=O)CN1C(=O)C[C@@H]2[C@@H]1CCN2Cc1cccc(C#N)c1`: the INHIBITION is -63%.
For the compound `CCCc1ccc(C(=O)N2Cc3c(Cn4ccnc4)nn(C)c3C2)cc1`, the INHIBITION is -64.1%.
In the case of `CC(C)(O)CCc1ccc(C(=O)N2Cc3cnn(CCO)c3C2)cc1`, the INHIBITION is -86.5%.
Turning to `Cc1c(Cl)c(C(=O)NN2CCOCC2)nn1C`, the INHIBITION is listed as -48.6%.
In the case of `CN(CC1CC1)c1ccc2ccc(C(=O)NC3CCCCC3)cn12`, the INHIBITION is on record as 54.6%.
As to `N#CCCN(C(=O)CN1CCCC1C1CCCCC1)c1ccccc1` (configuration not stated), the INHIBITION came out at 52.2%.

These data come from ChEMBL document CHEMBL4513216, “Probing the Open Global Health Chemical Diversity Library for Multistage-Active Starting Points for Next-Generation Antimalarials” (ACS Infect Dis, 2020).
